WT yeast gro inh = growth inhibition of WT yeast, mitochondrial fusion screen | actives 2.1% (n = 190,000) | inhibition, % at 10 µM | mitochondrial fusion phenotypic screen, WT strain; in the data active = inhibition above about 58%; tested in S. cerevisiae
ROMK mod = human ROMK K+ channel modulation, primary screen; Tet-inducible ROMK, thallium flux fluorescence; actives lie on both sides; B-score at 10 µM; actives 2% (n = 130,000);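 active = signal ratio slope over the read window, or its plate-corrected B-score, at least 3 SD from the plate mean, either direction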;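 also: B-score of the F/F0 ratio slope over 7 to 12 s after thallium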
Calpain2 inh = calpain II (pig) inhibition. purified calpain II, fluorogenic peptide substrate, 30 min. inhibition, % at 16 µM. actives 0.37% (n = 220,000). AID 1236;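 active = inhibition above about 50%, limit read from the data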
Cl transport mod = modulates chloride dependent transport by human KCC2 | Q9H2X9 | KCC2 cells, thallium flux FluoZin-2 fluorescence | B-score of Tl+ flux slope (higher = more flux/activation; lower = inhibition) at 10 µM | actives 2.2% (n = 190,000) | AID 1456;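 active = thallium flux slope and its plate-corrected score both differing from the plate sample mean at a set confidence after two filtering rounds, in either direction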;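 also: slope of fluorescence scaled to starting intensity during 10 to 20 s after thallium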
Target sequence (Q9H2X9 whole entry, looked up): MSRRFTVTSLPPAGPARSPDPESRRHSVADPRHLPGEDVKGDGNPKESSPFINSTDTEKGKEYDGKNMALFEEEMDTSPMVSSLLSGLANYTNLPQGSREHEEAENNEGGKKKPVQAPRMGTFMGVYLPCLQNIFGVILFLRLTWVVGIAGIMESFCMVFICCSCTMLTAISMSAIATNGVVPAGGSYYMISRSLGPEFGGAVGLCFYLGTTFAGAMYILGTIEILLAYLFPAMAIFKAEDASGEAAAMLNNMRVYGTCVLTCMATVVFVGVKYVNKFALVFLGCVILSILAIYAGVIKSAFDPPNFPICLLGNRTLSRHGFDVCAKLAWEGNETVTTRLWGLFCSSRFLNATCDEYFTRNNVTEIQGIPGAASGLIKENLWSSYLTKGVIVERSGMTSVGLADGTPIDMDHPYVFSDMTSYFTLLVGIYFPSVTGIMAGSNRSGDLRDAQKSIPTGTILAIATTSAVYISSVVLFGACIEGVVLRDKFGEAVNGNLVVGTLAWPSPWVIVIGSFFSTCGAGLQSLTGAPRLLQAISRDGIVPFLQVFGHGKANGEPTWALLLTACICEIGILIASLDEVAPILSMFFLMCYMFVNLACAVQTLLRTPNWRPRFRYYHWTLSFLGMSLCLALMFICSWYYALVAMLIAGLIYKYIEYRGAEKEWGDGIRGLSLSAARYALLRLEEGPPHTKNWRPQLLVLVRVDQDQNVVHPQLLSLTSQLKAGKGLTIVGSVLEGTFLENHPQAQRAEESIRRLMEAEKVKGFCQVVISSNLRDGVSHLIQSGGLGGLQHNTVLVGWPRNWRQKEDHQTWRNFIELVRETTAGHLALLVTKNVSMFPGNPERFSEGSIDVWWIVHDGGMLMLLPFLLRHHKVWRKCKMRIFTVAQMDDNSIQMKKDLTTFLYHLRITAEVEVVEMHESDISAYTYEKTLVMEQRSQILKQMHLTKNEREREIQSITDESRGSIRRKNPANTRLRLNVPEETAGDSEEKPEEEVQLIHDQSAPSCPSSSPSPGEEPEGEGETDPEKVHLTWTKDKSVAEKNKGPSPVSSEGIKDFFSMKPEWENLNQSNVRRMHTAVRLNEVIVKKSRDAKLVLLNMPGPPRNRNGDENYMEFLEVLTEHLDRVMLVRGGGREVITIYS
Lmaj promast = reduces viability of Leishmania major promastigotes. resazurin fluorescence viability. inhibition, % at 10 µM. actives 9% (n = 200,000); in the data active = inhibition above about 50%;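 also: promastigotes grown with compound for 44 hours at 28 °C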
ROMK hit retest = human ROMK channel modulation, retest confirmation. normalized thallium flux (F/F0 slope) at 10 µM. AID 1917. actives 54% (n = 3,000). ROMK thallium flux, fluorescence ratio; stronger effect = lower value. shares compounds with ROMK mod;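 active = Flux at 10 µM at least 3 SD below or above vehicle control mean in one or both replicates; inconclusive = no clear call, values can overlap the other calls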
Each line names hits and unclear results; the compound was inactive in the other large screens (follow-up assays come after a bar, where shown). An excerpt weighted towards active compounds, which were near 12% of everything screened.

Cn1cc(/C=C(\C#N)C(=O)Nc2ncc(Cc3cccc(Cl)c3)s2)c2ccccc21	ROMK mod -2.4, Lmaj promast 91 | ROMK hit retest 0.059
Cc1ccc(C)n1-c1ccc(C(=O)NCc2cccnc2)cc1	none
COC(=O)C1CCN(C(=O)COC(=O)COc2ccc(C#N)cc2)CC1	none
COc1ccccc1NC(=S)N(CCCN(C)C)Cc1cc2cc3c(cc2[nH]c1=O)OCO3	none
CCCCCCCCn1c2c(c(=N)c3ccccc31)CCC2	ROMK mod -6.62, Lmaj promast 100.4 | ROMK hit retest 0.0389
COCCn1c(SCC(=O)N(C(C)C)C(C)C)nnc1-c1cc2ccccc2cc1O	none (no result: ROMK mod, Cl transport mod)
COC(Cn1c2c(c3cc(C)ccc31)CCCC2NCc1ccccc1)OC (centres undefined)	ROMK mod -3.9 (no result: WT yeast gro inh, Lmaj promast) | ROMK hit retest 0.066
Cc1ccc(C2CC(c3ccc(NS(C)(=O)=O)cc3)=NN2C(=O)c2ccco2)cc1 (centres undefined)	none
Cc1cc(C(=O)CN2C(=O)NC3(CCCc4ccccc43)C2=O)c(C)n1Cc1ccccc1 (centres undefined)	ROMK mod 2.05, Lmaj promast 53.3 | ROMK hit retest inactive
Cc1cccc(OCCn2c(CCCO)nc3ccccc32)c1	ROMK mod -2.77 | ROMK hit retest 0.0588
Cc1cccc(C(=O)NC2=NCCS2)c1	none
CCC(C)C(=O)Nc1ccc(OC)cc1OC (centres undefined)	none
O=C(C1=C[C@H](c2ccc(C(F)(F)F)cc2)C[C@H](OCc2ccc(CO)cc2)O1)N1CCN(Cc2ccc3c(c2)OCO3)CC1	none (no result: ROMK mod)
COC(=O)c1c(NC(NC(=O)CC(C)C)C(Cl)(Cl)Cl)sc2c1CCC2 (centres undefined)	none (no result: ROMK mod)
CC(C)n1cnc2c(N(C)c3ccccc3)nc(N(CCN(C)C)Cc3ccccc3)nc21	none (no result: WT yeast gro inh, ROMK mod, Lmaj promast) | ROMK hit retest 0.0524
CCOC(=O)C(C)CC(C)C(=O)N1CCOCCN(C(=O)C(C)CC(C)C(=O)OCC)CCOCC1 (centres undefined)	none (no result: ROMK mod) | ROMK hit retest inactive
COCCCN=C1NN=C(c2cc(C)n(Cc3ccco3)c2C)CS1	ROMK mod 1.3, Lmaj promast 95 | ROMK hit retest inactive
COc1ccc(OC)c(N2C(N)=C(C#N)C(c3ccc(OC)c(O)c3)C3=C2CC(C)(C)CC3=O)c1 (centres undefined)	none (no result: WT yeast gro inh, ROMK mod, Cl transport mod, Lmaj promast)
CCOC(=O)C1=C(C)NC(SCC(=O)Nc2nc(C)cs2)=C(C#N)C1c1cccs1 (centres undefined)	none (no result: Cl transport mod)
O=C(NCCN1CCOCC1)c1cc2sccc2n1Cc1ccc(Cl)cc1	none (no result: ROMK mod)
Cc1ccc(CSc2nc3ccccc3cc2C=O)cc1	Lmaj promast 96.3 (no result: ROMK mod) | ROMK hit retest 0.1
Cc1ccc(C)c(NC(=S)NCCc2c[nH]c3ccccc23)c1	none (no result: WT yeast gro inh, ROMK mod, Lmaj promast)
COC(=O)[C@@]1(Cc2ccc(F)cc2)[C@H]2c3cc(C(=O)N(C)C)n(Cc4ccc(OC)c(OC)c4)c3C[C@H]2CN1C(=O)c1ccccc1	ROMK mod -3.5 | ROMK hit retest 0.057
COc1cc(C(N)=O)cc(Br)c1OCc1ccccc1	none
CCC(C)(C)n1nnnc1C(c1ccncc1)N1CCC(C)CC1 (centres undefined)	none
CCn1ncc(/C=N/NS(=O)(=O)c2ccc(Cl)cc2)c1C	none
Fc1ccc(-n2cc(-c3ccccc3)c3c(NN4CCOCC4)ncnc32)cc1	ROMK mod -4.2, Lmaj promast 97 | ROMK hit retest 0.048
COc1cc(-c2cc(-c3ccc(O)cc3)nc(N)c2C#N)ccc1O	ROMK mod 4.15 | ROMK hit retest inactive
S=C(c1ccc(-c2ccc(Br)cc2)o1)N1CCOCC1	ROMK mod 2.4 (no result: WT yeast gro inh, Lmaj promast) | ROMK hit retest inactive
N#Cc1ccccc1Cn1c(=O)n(CCCC(=O)NCc2ccc3c(c2)OCO3)c(=O)c2ccccc21	ROMK mod 3.59 | ROMK hit retest inactive
CC(C)(C)OC(=O)C(Cl)(C(=O)OC(C)(C)C)c1ccc2nnnn2n1	none | ROMK hit retest 0.0643
CC(=O)NC1=C(NC2CCS(=O)(=O)C2)C(=O)c2ccccc2C1=O (centres undefined)	none (no result: ROMK mod)
COC(=O)c1cc(Br)c(=O)n(-c2ccc(F)cc2)c1	none (no result: Cl transport mod)
C=CS(=O)(=O)c1ccc(Oc2ccc(S(=O)(=O)C=C)cc2)cc1	ROMK mod -5.8 | ROMK hit retest 0.0406
Cc1c(N=C2N=C(NC(=O)Nc3ccc(Cl)cc3)c3ccccc32)c(=O)n(-c2ccccc2)n1C	ROMK mod -3.9 (no result: Cl transport mod) | ROMK hit retest 0.06
Cc1ccc(NC(=O)CCC(=O)N/N=C/c2cc([N+](=O)[O-])ccc2O)cc1	none
O=C(Cc1cn(Cc2cccc(Cl)c2)c2ccccc12)N1CCCC1	ROMK mod -3.18, Calpain2 inh 52.2, Lmaj promast 98.5 | ROMK hit retest 0.0593
CC(C)COc1ccc(-c2nnc(-c3ccncc3)o2)cc1	none (no result: ROMK mod)
COc1ccc(CN2CCNC(=O)C2CC(=O)N(C)Cc2ccon2)c(OC)c1 (centres undefined)	none
CC12CCC(C(=O)N/N=C/c3ccc(O)cc3O)(OC1=O)C2(C)C (centres undefined)	none (no result: WT yeast gro inh, ROMK mod, Lmaj promast)
COc1ccc(/C(C)=N/N=C(N)N)c(OC)c1	none (no result: WT yeast gro inh, ROMK mod, Lmaj promast)
O=C(Nc1ccccc1-c1ccccc1)NC1CC2CCCC(C1)N2CCc1ccccc1 (centres undefined)	ROMK mod -3.1, Lmaj promast 72 | ROMK hit retest 0.058
COc1cc(CNC(C)(C)CO)cc(Br)c1OCc1ccc(Cl)cc1	ROMK mod -5.14, Lmaj promast 98.3 | ROMK hit retest 0.0564
CCOC(=O)c1c(NC(=O)CSc2nnc(CNC(=O)c3ccco3)n2C)sc2c1CCC2	none (no result: ROMK mod)
O=C1N=c2ccccc2=C1c1sc(=S)n(Cc2ccccc2Cl)c1O	none (no result: WT yeast gro inh, ROMK mod, Lmaj promast)
CCCCCCCCCn1c2c(c(=N)c3c1CCC3)CCCC2	ROMK mod -3.38, Calpain2 inh 57.9, Lmaj promast 100.5 | ROMK hit retest 0.0383
CCCCCCCCCCCC(=O)NC(Cc1ccc(OC)c([N+](=O)[O-])c1)C(=O)O (centres undefined)	ROMK mod 4.5 (no result: WT yeast gro inh, Lmaj promast) | ROMK hit retest inconclusive
Cc1cc(C)n(C(=O)Cn2nc([N+](=O)[O-])cc2C)n1	none
Cn1c(=O)c([N+](=O)[O-])c(NCC2CCCO2)c2ccccc21 (centres undefined)	none (no result: WT yeast gro inh, Lmaj promast)
O=C1OC(NC(=O)c2ccccc2)C(n2cc(CO)nn2)=C1Cl (centres undefined)	none
O=S1(=O)CCC(N=Cc2cc(Br)ccc2O)C1 (centres undefined)	none | ROMK hit retest 0.102
CCc1ccc(C(=O)NNC(=O)OC)cc1	none (no result: ROMK mod)
COc1ccc(-c2cc(=O)oc3cc(OCc4nn[nH]n4)ccc23)cc1	none (no result: Cl transport mod)
CCOc1ccc(S(=O)(=O)N2CCN(C)CC2)c(C)c1C	none
Cc1cc(N=Cc2cc(Br)ccc2O)no1	none (no result: ROMK mod) | ROMK hit retest inconclusive
CCOc1cc(/C=C\[N+](=O)[O-])ccc1OCC(=O)N1CCOCC1	ROMK mod -5.6 | ROMK hit retest 0.056
CCc1ccccc1NC(=O)CCN1C(=O)C2C3CCC(C3)C2C1=O (centres undefined)	none
COc1ccc(N2CCN(CCCNC(=O)C3(S(=O)(=O)c4ccc(Cl)cc4)CC3)CC2)cc1	none (no result: ROMK mod)
Cc1ccc(CNC(=O)Cc2ccc(-n3c(=O)[nH]c4ccsc4c3=O)cc2)cc1	none | ROMK hit retest inactive
